Values joined by “and” are separate entries in the source; they are usually repeats but may differ in a detail not shown here. Equal values may be shown once. This is part of a sample that, as a whole, favours compounds with a hit. Of some 83,000 tested, about 20% had one in any assay.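 The test compound was applied at a single concentration to cells in 96-well plates for 48 hours, and percent growth was recorded.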 Unmarked numbers belong to inactive results. Active and inactive are the calls of the source. Rule for the calls: active = growth percent below 10; inactive = the rest.
tested on: MDA-MB-468 breast; test: NCI-60 one-dose screen, 48 h (100 = growth as untreated, 0 = no growth, -100 = all killed); conditions: 10 µM unless noted

Row | Structure (SMILES) | growth
1 | Cc1ccc(-c2nnc(COc3ccc(-c4nnc(N)s4)cc3)o2)cc1 | 72.7%
2 | Cc1ccc(-c2nc3c(c(-c4ccccc4)nn3-c3ccccc3)c(-c3ccc(O)cc3)c2C#N)cc1 | 52.7%
3 | CC(C)C1CCCCC1O (stereo not given) | 107%
4 | COc1ccc(C(=O)CCC(=O)O)cc1 | 48%
5 | COc1cc2c(c(OC)c1)C1c3ccccc3NC(=O)N1CC2 (stereo not given) | -0.759% (active)
6 | NS(=O)(=O)c1ccc(Nc2nc(SCc3ccccc3)nc3ccccc23)cc1 | 65.4%
7 | NCCCNc1nc2ccc(Cl)cc2c2c(=O)c3cc(F)ccc3sc12 | 43.3%
8 | O=C(NCCNc1nccc(-c2c(-c3cccc(F)c3)nc3sccn23)n1)c1ccc(Cl)cc1 | 67.8%
9 | N#C/C(=C\c1ccc(Br)cc1)n1nnc2ccccc21 | 6.92% (active)
10 | CC(=O)c1cc(C)c(OC(=O)c2ccccc2)c(C)c1 | 94%
11 | CCOC(=O)c1c(Nc2ccccc2)nn2c(-c3ccc(Cl)cc3)ccnc12 | 65.1%
12 | COc1ccc2nc(-c3ccc(-c4noc(-c5cc(OC)c(OC)c(OC)c5)n4)cc3)[nH]c2c1 | 68.2%
13 | CN(C)CCOc1ccc2c(c1)C(=O)/C(=C\c1ncc([N+](=O)[O-])n1C)C2 | -78.5% (active)
14 | CCCn1ccnc1C(O)c1ccc(OCc2ccccc2)c(OC)c1 (stereo not given) | 90.5%
15 | COc1cc2nc3cc([N+](=O)[O-])ccc3c(NCCCNCCO)c2cc1OC | -49.4% (active)
16 | C[n+]1ccccc1C[n+]1ccccc1 | 117%
17 | O=Nc1c(-c2c(O)[nH]c3cc(Br)ccc23)[nH]c2ccccc12 | -34.2% (active)
18 | CCCCOc1cc(C(=O)NCCN(CC)CC)c2ccccc2n1 | 81.3% and 94.3%
19 | CCCCCCCCCCCCS(=O)CC(C)O (stereo not given) | 106%
20 | O=C1c2cccnc2C(=O)c2c1c(C(=O)NCCCN1CCCCC1)c1ccccn21 | -73.9% (active)

Row | Structure (SMILES) | growth
21 | Cc1ccc(C(=O)c2sc3nc4c(cc3c2N)CCCC4)c(C)c1 | 32.3%
22 | COc1ccc(NC(=O)c2ccc(/C=C/C(=O)c3ncc[nH]3)cc2)cc1 | 44.3%
23 | Cn1c2ccc(Cl)cc2c2nn(C(=O)c3ccccc3)c(=O)nc21 | 103%
24 | CN(C)Cc1cc(C(C)(C)CC(C)(C)C)ccc1O | 100%
25 | CCCCCCCCCCCCCCCC[n+]1cccc(C#N)c1 | -27.5% (active)
26 | N#CSc1c[nH]c2ccc(/C=C/C(=O)/C=C(/C=C/c3ccc4[nH]cc(SC#N)c4c3)OB(F)F)cc12 | -49% (active)
27 | CC(=O)[C@H]1CC[C@H]2[C@@H]3CC[C@@H]4CC=C(C=O)C[C@]4(C)[C@H]3CC[C@]12C | 99.4%
28 | O=c1c2ccccc2[nH]n1Cc1ccc2c(c1)OCO2 | 94.5%
29 | O=S(=O)(O)c1cc(O)c2c(N=Nc3ccc(Nc4ccccc4)c4c(S(=O)(=O)O)cccc34)cc(S(=O)(=O)O)cc2c1 | 103%
30 | O=C1/C(=C/c2cccc(F)c2)Cc2ccccc21 | 107%
31 | C/C(=N/NC(N)=S)c1ccc(C)cc1 | 23.5%
32 | CCOC(=O)c1c2c(c(C)n1Cc1ccc(OC)cc1)-c1oncc1CC2 | 97.8%
33 | Cc1ccc(CNS(=O)(=O)/N=C2\NC(=O)NC2=C(Cl)Cl)cc1 | 1.67% (active)
34 | Cc1ccc(NC(=O)c2cc(/C=C/C(=O)NO)cc(C(F)(F)F)c2)cc1Nc1nccc(-c2cccnc2)n1 | -24.4% (active)
35 | COc1ccc2c(c1)c(-c1nn3cc(-c4cccs4)nc3s1)cn2C | 71.5%
36 | Nc1nc(N)c(N)c(Nc2ccc(CCO)cc2)n1 | 92.8%
37 | CCC(OC(=O)CC(C)C)c1ccccc1 (stereo not given) | 99.3%
38 | COc1cc(-c2nc3ccc(C)cc3[nH]2)ccc1OCC(=O)N=Nc1c(O)[nH]c2ccc(Cl)cc12 | -48.7% (active)
39 | CCCn1cnc2c1c(=O)n(CCCCC(C)=O)c(=O)n2C | 107%
40 | Nc1cc(F)ccc1NC(=O)c1ccc(NC(=O)C/C=C/c2cccnc2)cn1 | -27.4% (active)

Source: PubChem BioAssay (NCI)
